{"source": "PubChem BioAssay AID588674", "about": "(Broad Institute, 2011)", "note": "About 1,800 (0.5%) of roughly 360,000 compounds were called active. This excerpt belongs to a sample that is enriched for actives. A number with no mark means an inactive call.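 Rule for the calls: active = mean inhibition of at least 75% with every replicate also reaching 75%; inconclusive = mean inhibition at least 75% but some replicate below; inactive = mean inhibition below 75%.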", "data": [{"test": "Shn3 3'UTR reporter decrease in osteoblasts – cell-based, Clone20 osteoblasts, firefly luciferase, set 2, Schnurri-3 inhibitor project, primary screen (AID 588674);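 note: 0% = median of neutral control wells and 100% = pilot-screen positive control compound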", "conditions": "Clone20 osteoblast Shn3 3'UTR firefly luciferase, 24 h; at 12.5 µM; stronger effect = higher value", "values": [{"smiles": "O=C(NN=Cc1ccc2c(c1)CCC2)c1ccccc1O", "inhibition": "-68.8%"}, {"smiles": "Cc1c(NC(=O)CSc2cccc3cccnc23)c(=O)n(-c2ccccc2)n1C", "inhibition": "19.9%"}, {"smiles": "O=C(CN1CCN(C(=O)C2CCCO2)CC1)Nc1c(Cl)cccc1Cl", "note": "(configuration not stated)", "inhibition": "1.7%"}, {"smiles": "CC(=O)N1CCOc2ccc(S(=O)(=O)N3CCN(c4cccc(C(F)(F)F)c4)CC3)cc21", "inhibition": "40.6%"}, {"smiles": "O=C1C(Cl)=C(Oc2ccccc2)C(=O)c2ccccc21", "inhibition": "96.1% (active)"}, {"smiles": "NC(c1ccccc1)c1csc(NC(=O)Nc2cccc(C(F)(F)F)c2)n1", "note": "(configuration not stated)", "inhibition": "23%"}, {"smiles": "CCOC(=O)c1c(C)[nH]c2c1-c1ccccc1C(=O)C2=O", "inhibition": "95.4% (active)"}, {"smiles": "O=C(CN1C(=O)NC2(CCOc3ccccc32)C1=O)NCc1ccc(F)cc1", "note": "(configuration not stated)", "inhibition": "-2.61%"}, {"smiles": "CC(C)(C)Nc1nc(-c2ccccn2)nc2ccccc12", "inhibition": "89.7% (active)"}, {"smiles": "CCNc1nc(NCC)nc(N(C)n2cnnc2)n1", "inhibition": "4.63%"}, {"smiles": "O=[N+]([O-])c1c(NCCO)cc(Sc2nc3ccccc3s2)c2nonc12", "inhibition": "93.7% (active)"}, {"smiles": "Cc1cccc(-n2ncc(Cl)c(Cl)c2=O)c1", "inhibition": "94.3% (active)"}, {"smiles": "COc1ccc(CCNc2cc(N3CCN(C(=O)c4ccccc4OC)CC3)ccc2[N+](=O)[O-])cc1OC", "inhibition": "88.7% (active)"}, {"smiles": "COc1ccc2c(c1OC)C(=O)OC2Nc1nc(-c2ccccc2)cs1", "note": "(configuration not stated)", "inhibition": "89.4% (active)"}, {"smiles": "C[C@H]([C@@H](O)[C@@H](O)[C@@H](C)C(C)(C)C)[C@H]1CC[C@H]2C3CC[C@H]4C[C@H](OS(=O)(=O)O)[C@@H](OS(=O)(=O)O)C[C@]4(C)[C@H]3CC[C@]12C", "note": "(some centres not stated)", "inhibition": "-9.66%"}, {"smiles": "CNc1nc(SC)nc(N(C#N)CC(=O)OC)n1", "inhibition": "-9.64%"}, {"smiles": "O=C(NCc1ccco1)C1(c2ccc(Cl)cc2)CCCC1", "inhibition": "-21.5%"}, {"smiles": "COc1ccc(Cc2nnc(SC)[nH]c2=O)cc1", "inhibition": "-14%"}, {"smiles": "COc1ccccc1N1CCN(/N=C\\C(Br)=C\\c2ccccc2)CC1", "inhibition": "39.8%"}, {"smiles": "Cc1ccc(NC(=O)c2sccc2C)cc1[N+](=O)[O-]", "inhibition": "-83.1%"}, {"smiles": "COc1ccc(C(C#N)=C2C=CC(=NO)c3ccccc32)cc1", "inhibition": "18.4%"}, {"smiles": "NS(=O)(=O)c1ccc(NC(=O)COC(=O)c2ccco2)cc1", "inhibition": "2.57%"}, {"smiles": "COc1cc(CNc2ncnc3c2ncn3[C@H]2CN(Cc3cccs3)C[C@@H](CO)O2)cc(OC)c1OC", "inhibition": "-5.77%"}, {"smiles": "CCCCCCNC(=O)O[C@H]1CN(C(=O)OC(C)C)N(C(=O)OC(C)C)[C@@H]2CN(S(=O)(=O)c3ccc(C)cc3)C[C@]12O", "inhibition": "-14.9%"}, {"smiles": "CCCCc1ccc(NC(=S)N2CCCC(CO)C2)cc1", "note": "(configuration not stated)", "inhibition": "-84.4%"}, {"smiles": "Cc1cc(=O)c2ccc(NC(=O)c3ccccc3)cc2[nH]1", "inhibition": "-6.37%"}, {"smiles": "O=C(Nc1nnc(-c2ccc(F)cc2)s1)c1c(F)cccc1Cl", "inhibition": "-31.5%"}, {"smiles": "Fc1cccc(Cc2c(-c3ccc(Cl)cc3)nc3ccc(Cl)cn23)c1", "inhibition": "-13.4%"}, {"smiles": "Cc1ccc(C)c(Cn2nnc3c(=O)[nH]c(C(=O)Nc4ccc(F)cc4)nc32)c1", "inhibition": "6.9%"}, {"smiles": "O=C(CN1C(=O)NC2(CCOc3ccccc32)C1=O)Nc1cccc([N+](=O)[O-])c1", "note": "(configuration not stated)", "inhibition": "89.4% (active)"}, {"smiles": "CN(C)C=NC(=O)c1cccn1-c1ncc(C(F)(F)F)cc1Cl", "inhibition": "-4.23%"}, {"smiles": "O=C(COC(=O)C1CC2CCCC(C1)C2=O)NC(=O)c1ccccc1", "note": "(configuration not stated)", "inhibition": "14.5%"}, {"smiles": "Cc1ccc(C)c(S(=O)(=O)N2CCN(CC(=O)Nc3ccc([N+](=O)[O-])cc3)CC2)c1", "inhibition": "5.73%"}, {"smiles": "CC(=O)Nc1ccc(C=CC(=O)c2ccc([N+](=O)[O-])cc2)cc1", "inhibition": "9.91%"}, {"smiles": "CCOC(=O)c1cc(-c2ccccc2C)n(Cc2cc(C)no2)n1", "inhibition": "4.57%"}, {"smiles": "COc1ccc(-c2ccc(Nc3ccc(S(=O)(=O)N4CCCC4)cc3)nn2)cc1OC", "inhibition": "91.7% (active)"}, {"smiles": "Cc1ccc(-c2cn3cc(C)ccc3n2)cc1", "inhibition": "89% (active)"}, {"smiles": "Cc1ccc2c(c1)N(C(=O)CCC(=O)N1CCc3ccccc3C1)CCO2", "inhibition": "11.3%"}, {"smiles": "COc1cccc(CNC(=O)C(=O)NCCC2CCCCN2S(=O)(=O)c2ccc(C)cc2)c1", "note": "(configuration not stated)", "inhibition": "13.1%"}, {"smiles": "Cc1noc(COc2ccccc2OCc2onc(C)c2Cl)c1Cl", "inhibition": "9.9%"}, {"smiles": "Cc1cccc(-n2ncc3c(=O)[nH]c(SCC(=O)Nc4cc(C)on4)nc32)c1", "inhibition": "-22.6%"}, {"smiles": "COC(=O)C1C(=O)c2c([nH]c(C(=O)OCCSC)c2C)CC1C", "note": "(configuration not stated)", "inhibition": "-58.5%"}, {"smiles": "COc1ccc(-n2c(C)nn(CC3CC3)c2=O)cc1", "inhibition": "0.917%"}, {"smiles": "COc1ccccc1NC(=O)COC(=O)Cc1ccc(S(=O)(=O)N2CCCCC2)s1", "inhibition": "-14.6%"}, {"smiles": "COC(=O)Cc1ccc(OC(=O)C2CCN(S(=O)(=O)c3ccc(OC)c(OC)c3)CC2)cc1", "inhibition": "-15.3%"}, {"smiles": "O=C(CSc1ncnc2c1nnn2Cc1ccc(F)cc1)NC1CCCC1", "inhibition": "-2.06%"}, {"smiles": "C=CCC(CC=C)(C(N)=O)c1ccccc1", "inhibition": "1.2%"}, {"smiles": "CCOC(=O)C1=CC[C@@H](c2ccncc2)N(S(=O)(=O)c2ccc(C)cc2)C1", "inhibition": "4.63%"}, {"smiles": "CC(C)OC(=O)c1ccc(NCc2cc(O)ccc2O)cc1Cl", "inhibition": "95.7% (active)"}, {"smiles": "COc1ccccc1-n1c(SCC(=O)Nc2cccc(C(=O)O)c2)nnc1-c1ccccc1O", "inhibition": "-11.2%"}, {"smiles": "CCCN(CCC)CCNC(=O)c1cc2c(C)nc3ccccc3c2o1", "inhibition": "24.7%"}, {"smiles": "O=C(COc1ccc(-n2cnnn2)cc1)Nc1ccccc1Cl", "inhibition": "1.66%"}, {"smiles": "c1ccc(CNc2ncnc3[nH]ncc23)cc1", "inhibition": "14.2%"}, {"smiles": "Cc1nn(Cc2ccccc2Cl)c(C)c1NC(=O)Cn1nc([N+](=O)[O-])c(Cl)c1C", "inhibition": "3.56%"}, {"smiles": "CC(=O)c1ccccc1NC(=O)CC1(CC(=O)O)CCCCC1", "inhibition": "-24.1%"}, {"smiles": "CN(C)S(=O)(=O)c1cccc(NC(=O)COC(=O)C2(c3ccccc3F)CCCC2)c1", "inhibition": "12.1%"}, {"smiles": "O=C(CSc1nc(O)c(Cc2ccccc2)c(=O)[nH]1)Nc1nc2c(s1)CCCC2", "inhibition": "8.82%"}, {"smiles": "COc1cc(C(=O)OCCCN2CCOCC2)cc(OC)c1OC", "inhibition": "8.18%"}, {"smiles": "C/C(CC1CC(C)(C)OC1=O)=N/Nc1nc(-c2ccccc2)cs1", "note": "(configuration not stated)", "inhibition": "-73.7%"}, {"smiles": "C/C(N)=C(/C#N)C(=O)COC(=O)C1CCN(C(=O)c2ccc(Cl)cc2)CC1", "inhibition": "3.42%"}, {"smiles": "Fc1ccc2[nH]c3c(N4CCSCC4)ncnc3c2c1", "inhibition": "89.7% (active)"}, {"smiles": "Cc1ccccc1NC(=O)Cc1nc(COC(=O)C(C)(C)Oc2ccc(Cl)cc2)cs1", "inhibition": "-2.77%"}, {"smiles": "O=C1C=C(c2ccnc3cc(Cl)ccc23)C[C@@H](c2ccc3c(c2)OCO3)C1", "inhibition": "85.5% (active)"}, {"smiles": "CN(C)CCNC(=O)c1ccc(Cl)c2cc3ccccc3nc12", "inhibition": "94.1% (active)"}, {"smiles": "O=C(COC(=O)c1ccccc1SCC(=O)N1CCCC1)Nc1ccccc1OC(F)F", "inhibition": "-12.8%"}, {"smiles": "COc1ccc(NC(=O)C2Cc3c(-c4ccc5c(c4)OCO5)ccnc3O2)cn1", "note": "(configuration not stated)", "inhibition": "15.8%"}, {"smiles": "COc1cc(SC)ccc1C(=O)Nc1nc(C)cs1", "inhibition": "86.2% (active)"}, {"smiles": "Cc1ccc(C(=O)CN2C(=O)NC3(CCOc4ccccc43)C2=O)s1", "note": "(configuration not stated)", "inhibition": "-11.6%"}, {"smiles": "COc1ccc(Cc2nnc(N/N=C/c3ccccc3O)[nH]c2=O)cc1OC", "inhibition": "91.1% (active)"}, {"smiles": "CC1=CC(=O)C=CC1(C)C(Cl)(Cl)Cl", "note": "(configuration not stated)", "inhibition": "9.05%"}, {"smiles": "COc1ccc(NC(=O)/C(Cl)=C(/Cl)S(=O)Cc2ccc(C)cc2)cn1", "note": "(configuration not stated)", "inhibition": "96.6% (active)"}, {"smiles": "CCOC(=O)c1c(C)[nH]c(C2=NNC(=NC(C)COC)SC2)c1C", "note": "(configuration not stated)", "inhibition": "-21.6%"}, {"smiles": "Cc1ccc(/C=N/NC(=O)C2=NNC(c3ccccc3)(c3ccccc3)C2)c(O)c1", "inhibition": "88.2% (active)"}, {"smiles": "CCCCN1CC(N2CCN(Cc3cccc(C)c3)CC2)CS1(=O)=O", "note": "(configuration not stated)", "inhibition": "4.01%"}, {"smiles": "NC(=O)CSc1nnc(NC(=O)c2ccc(Br)o2)s1", "inhibition": "-19.4%"}, {"smiles": "COC(=O)c1c(NC(=O)c2ccc(S(=O)(=O)N3CCOCC3)cc2)sc2c1CCN(C(C)C)C2", "inhibition": "-14%"}, {"smiles": "O=C(N/N=C\\c1ccc(Br)cc1)c1ccc(Cn2cccn2)o1", "inhibition": "-11.5%"}, {"smiles": "Cn1c(SCC(=O)N2CCCc3ccccc32)nc2ccccc2c1=O", "inhibition": "86.2% (active)"}, {"smiles": "Cn1c(=O)c2c(nc(OCc3cccnc3)n2Cc2ccccc2)n(C)c1=O", "inhibition": "30%"}, {"smiles": "COc1ccccc1NC(=O)C(C)OC(=O)c1ccc(-n2cnnn2)cc1", "note": "(configuration not stated)", "inhibition": "1.76%"}, {"smiles": "CC1=NNC(=O)C1CCC(=O)N/N=C\\c1cccc(Cl)c1", "note": "(configuration not stated)", "inhibition": "-5.12%"}, {"smiles": "CCOc1ccc(C(CCc2ccccc2)NC(=O)c2ccc(OC)c(OC)c2)cc1OCC", "note": "(configuration not stated)", "inhibition": "20%"}, {"smiles": "COc1ccccc1N1CCN(C(=O)C2Cc3ccccc3CN2C(=O)c2ccco2)CC1", "note": "(configuration not stated)", "inhibition": "-11.8%"}, {"smiles": "CCn1c(/C=C/c2ccc([N+](=O)[O-])o2)nc2ccccc2c1=O", "inhibition": "97.2% (active)"}, {"smiles": "COc1ccccc1OCCNc1cc(N2CCOCC2)ccc1[N+](=O)[O-]", "inhibition": "40.1%"}, {"smiles": "CC(=O)N1c2ccc(S(=O)(=O)N3CCC(C(=O)N4CCN(c5ccccc5)CC4)CC3)cc2CC1C", "note": "(configuration not stated)", "inhibition": "74.2%"}, {"smiles": "CCn1c(NCCc2ccc(OC)c(OC)c2)nc2c1c(=O)n(C)c(=O)n2C", "inhibition": "63.1%"}, {"smiles": "COc1cccc2sc(N(CCCN(C)C)C(=O)CCS(=O)(=O)c3ccccc3)nc12", "inhibition": "97.2% (active)"}, {"smiles": "Clc1ccc(Cl)c(Oc2ccc(Oc3nc(Cl)ccc3Cl)cc2)n1", "inhibition": "-2.29%"}, {"smiles": "Cc1cc(C)cc(OCC(=O)Nc2ccc(S(=O)(=O)Nc3ccccn3)cc2)c1", "inhibition": "6.49%"}, {"smiles": "O=C(NCC1CCCCC1)c1cc(S(=O)(=O)N2CCCCC2)ccc1N1CCOCC1", "inhibition": "-9.53%"}, {"smiles": "CCc1ccc(N2CC(O)=C(c3nc4ccccc4c(=O)[nH]3)C2=N)cc1", "inhibition": "-17%"}, {"smiles": "COc1ccc(C(c2nnnn2C2CCCC2)N2CCN(C/C=C/c3ccccc3)CC2)cc1", "note": "(configuration not stated)", "inhibition": "16.4%"}, {"smiles": "O=C(CCS(=O)(=O)c1ccccc1)NC1CCCC1", "inhibition": "-23.2%"}, {"smiles": "CCOC(=O)c1cnc(-n2nc(C)cc2C)nc1NNc1cc(C)nc(-c2ccccc2)n1", "inhibition": "92.1% (active)"}, {"smiles": "Cc1cccc(NC(=O)CCN2CC(C)CC(C)C2)c1", "note": "(configuration not stated)", "inhibition": "15.6%"}, {"smiles": "O=C(CCCCCn1c(=S)[nH]c2cc3c(cc2c1=O)OCO3)N1CCN(c2ccc(F)cc2)CC1", "inhibition": "8.75%"}]}]}
